KDM5B inhibitor = KDM5B demethylase inhibition. Q9UGL1. Potency, µM (highest dose often 57.7 µM), most hits filed as inhibitors. 220,000 compounds, 2.6% hits. KDM5B demethylase, FDH-coupled NADH fluorescence (FDH is formaldehyde dehydrogenase). AID 1347165; active = well fitted inhibition curve with a large enough effect; note: nearly all actives have a fitted effect of over 70% in size
Target sequence (Q9UGL1 whole entry, looked up): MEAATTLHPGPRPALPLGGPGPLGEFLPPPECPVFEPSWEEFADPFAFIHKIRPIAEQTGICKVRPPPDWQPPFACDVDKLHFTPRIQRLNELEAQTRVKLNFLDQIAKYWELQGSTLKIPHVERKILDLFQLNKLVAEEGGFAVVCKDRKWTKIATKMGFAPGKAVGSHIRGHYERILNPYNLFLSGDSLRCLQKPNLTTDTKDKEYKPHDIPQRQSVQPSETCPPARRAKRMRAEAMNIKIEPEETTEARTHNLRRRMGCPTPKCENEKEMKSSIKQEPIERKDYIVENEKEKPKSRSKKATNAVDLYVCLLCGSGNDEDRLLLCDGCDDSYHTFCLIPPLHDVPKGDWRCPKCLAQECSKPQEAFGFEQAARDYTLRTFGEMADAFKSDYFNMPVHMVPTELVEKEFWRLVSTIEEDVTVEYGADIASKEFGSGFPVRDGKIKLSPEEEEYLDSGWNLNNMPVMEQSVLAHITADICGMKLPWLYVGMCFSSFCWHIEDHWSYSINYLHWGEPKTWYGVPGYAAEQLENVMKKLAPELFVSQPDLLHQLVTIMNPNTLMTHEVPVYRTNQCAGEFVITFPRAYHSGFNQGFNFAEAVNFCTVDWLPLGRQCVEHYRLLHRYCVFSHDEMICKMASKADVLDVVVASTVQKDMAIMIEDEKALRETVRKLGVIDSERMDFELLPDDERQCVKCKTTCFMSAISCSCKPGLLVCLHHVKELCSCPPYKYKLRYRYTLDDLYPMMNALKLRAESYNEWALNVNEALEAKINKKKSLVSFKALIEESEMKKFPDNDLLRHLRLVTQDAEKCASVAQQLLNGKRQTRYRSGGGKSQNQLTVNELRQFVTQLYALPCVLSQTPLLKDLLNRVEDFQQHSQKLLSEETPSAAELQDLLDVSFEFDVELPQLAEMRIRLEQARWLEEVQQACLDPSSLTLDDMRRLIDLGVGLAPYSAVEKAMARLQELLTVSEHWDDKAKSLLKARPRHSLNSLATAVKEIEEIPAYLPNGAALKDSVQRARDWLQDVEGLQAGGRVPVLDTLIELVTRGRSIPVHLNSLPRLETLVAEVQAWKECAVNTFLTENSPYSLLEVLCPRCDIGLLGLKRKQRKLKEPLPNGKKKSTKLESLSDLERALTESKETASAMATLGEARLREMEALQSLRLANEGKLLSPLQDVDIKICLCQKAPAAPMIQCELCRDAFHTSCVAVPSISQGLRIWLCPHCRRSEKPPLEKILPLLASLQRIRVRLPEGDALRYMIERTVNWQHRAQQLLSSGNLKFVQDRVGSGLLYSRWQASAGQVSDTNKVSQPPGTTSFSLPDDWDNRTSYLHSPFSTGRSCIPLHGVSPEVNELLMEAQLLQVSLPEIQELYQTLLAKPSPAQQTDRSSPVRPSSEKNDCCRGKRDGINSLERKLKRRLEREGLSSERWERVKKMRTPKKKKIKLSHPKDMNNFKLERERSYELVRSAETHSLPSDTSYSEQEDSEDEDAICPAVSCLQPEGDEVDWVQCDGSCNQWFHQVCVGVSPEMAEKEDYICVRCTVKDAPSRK
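Here, H3K4me3 peptide (12.5 µM in substrate mix) is demethylated by KDM5BΔAP, 200 nM final, after 10 min compound exposure. Formaldehyde product is coupled through FDH (0.25 U/mL in mix) to NADH fluorescence; 30-min ΔRFU feeds dose-response curves.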
Large screens that a line does not name were inactive. The entries come from a sample that favours hits as a whole.

CNC(=O)NC(=O)COC(=O)c1csc(NCc2ccccc2)n1	none
O=C(c1cnc2ccccn12)N1CCc2c(nc(-c3ccccc3)[nH]c2=O)C1	none
O=C(NCCc1ccccc1)N1CCC(N2C(=O)C3(CCCCC3)C2c2ccncc2)CC1 (centres undefined)	none
COC(=O)CNC(=O)Cn1ccc2c(Cl)cccc21	none
CCOC(=O)c1sc2cccc(F)c2c1COC(=O)c1cc(C)oc1C	none
CCOc1ccc(NC(=O)CCNc2c(C)nc3cnccn23)cc1	KDM5B inhibitor 20µM
CCc1nc2ccccc2c(C(=O)OCC(=O)NC2(C#N)CCCC2)c1C	none
COc1ccc(C(=O)c2cc3ccccc3o2)cc1OC	none
COc1ccc(C(=O)N2CCc3c(nc4cc[nH]n4c3=O)C2)c(C)c1	KDM5B inhibitor 28µM
Cn1ncc2c(-c3ccc([S+](C)(=O)[O-])cc3)cc(C(=O)NCc3ccc(F)cc3)nc21	KDM5B inhibitor 79.4µM
CCOc1ccc(Cl)cc1CN(C)CC1(O)CCCNC1 (centres undefined)	none
CCOC(=O)N1CCC(Oc2cnc3c(ccn3-c3cncnc3)c2)CC1	none
CCn1nc(C(=O)OCc2nc(-c3ccccc3)no2)c2ccccc2c1=O	none
CN(C)C(=O)CN1CCN(C(C(=O)O)c2c[nH]c3cc(F)ccc23)CC1 (centres undefined)	none
CCN(CC)C(=O)C1=C(C)NC(=O)NC1c1ccc(C(=O)OC)cc1 (centres undefined)	none
CC(=O)N1CCCC(c2nc(-c3ccc4nc[nH]c4c3)no2)C1 (centres undefined)	none
O=C(O)CNS(=O)(=O)c1cc(C(F)(F)F)cc(C(F)(F)F)c1	none
Cc1cccc2cc(C(=O)N3CCCC(Nc4ccc(F)cc4)C3)oc12 (centres undefined)	none
COc1ccccc1-c1cc(C(=O)NCc2cccnc2)c2c(c1)N(C)CCO2	KDM5B inhibitor 40µM
O=C(COc1ncnc2ccc(Br)cc12)Nc1ccc(F)cc1F	none
CC(C)C(=O)N1Cc2ccccc2CC2(CCCCN2C)C1 (centres undefined)	none
COCCN1CCCC2(CCN(c3nc(OC)cc(OC)n3)C2)C1=O (centres undefined)	none
O=C(NCc1ccccc1)N1CCCC(c2nc(CCOc3ccc(F)cc3)no2)C1 (centres undefined)	none
CNC(=O)c1cccc(-c2cnc(Nc3ccc(F)c(Cl)c3)c3c2CCO3)c1	KDM5B inhibitor 35µM
Cn1cc(/C=C(\NC(=O)c2ccco2)C(=O)NCCO)c2ccccc21	none
C#CCNC(=O)c1nc(-c2c(C)cccc2C)c2ccccn12	KDM5B inhibitor 39.8µM
Cc1cc(C(=O)OCC(=O)NC2CCCCCCC2)c2ccccc2n1	none
CNC(=O)c1cccc(-c2ccc(C(C)(C)C#N)cc2)n1	none
COc1ccc(F)cc1S(=O)(=O)N1CCc2nn(CC3CC3)c(=O)n2CC1	none
O=C1NCCCCCCN(C(=O)CCCc2ccccc2)[C@H]2CCCC[C@@H]12	none
CC(NC(=O)Cn1c(=O)c2c(ncn2C2CCCC2)n(Cc2ccccc2)c1=O)c1cccs1 (centres undefined)	none
Cc1ccc(C(=O)NCc2nnc3cc(-c4nc(C(C)C)no4)ccn23)cc1F	KDM5B inhibitor 7.08µM
CCC1(C(=O)NCc2cccc(F)c2)CCCCC(=O)N1 (centres undefined)	none
COC[C@@H]1CCCN1Cc1cn(Cc2ccccc2)nc1-c1cc2ccccc2o1	none
O=C(O)Cc1cc(Cl)c2c(c1)OCCCO2	none
O=C(NCCCCc1ccccc1)c1cc(=O)c2ccccc2o1	none
CC(=O)NC1(C)CCN(Cc2cccc(Oc3ccccc3)c2)CC1	none
COc1cccc(-c2cc(C(=O)NCc3cccnc3)c3c(c2)N(C)CCO3)c1OC	KDM5B inhibitor 35µM
O=C(NCCN1CCCCC1)c1ccc(-c2nnc3ccc(NC(=O)C4CCC4)cn23)cc1	KDM5B inhibitor 22.4µM
COc1ccc(-c2nn(-c3ccccc3)cc2CN2CCN(C)CC2)c(F)c1	none
CCN(CC)c1ccc2nnc(CCC(=O)N3CCC(C)CC3)n2n1	none
CNC(=O)N1CCC(C2CCN(C(=O)CCC3CCCC3)C2)CC1 (centres undefined)	none
CN(C)S(=O)(=O)c1cccc(NC(=O)c2nn(Cc3ccccc3)c(=O)c3ccccc23)c1	none
O=C(CCl)N(Cc1ccsc1)C1CC1	none
CN(C)c1ccc(CN(CC2CCCO2)C(=O)c2ccc(Br)cc2)cc1 (centres undefined)	none
CCN(CC)S(=O)(=O)c1ccc(=O)n(Cc2noc(CC(C)C)n2)c1	none
CCOc1cccc(CNC(=O)C2Cn3cccc3C(=O)N2)c1 (centres undefined)	none
COc1ccc(NC(=O)c2cc3c(N4CCSCC4)nc(C)cn3n2)cc1F	KDM5B inhibitor 28.2µM
O=C1NC(=NC2CCCC2)C2(CCCN(CC3CCCCC3)C2)N1c1cccnc1 (centres undefined)	none
CC1(CCCCN2CCOCC2)COc2ccc(C(=O)NCc3ccco3)cc2N1 (centres undefined)	KDM5B inhibitor 35µM
COc1ccccc1NC(=O)Cn1ccn2nc3c(c2c1=O)CCCCC3	none
CC(C)c1ccc(-c2nonc2NC(=O)c2cc(=O)c3ccc(Br)cc3o2)cc1	none
Cn1ccc2c(C(=O)NCc3cccnc3)nc(-c3ccc([S+](C)(=O)[O-])cc3)cc21	none
CC(Oc1ccc(F)c(F)c1)C(=O)NCCC(=O)N1CCCCC1 (centres undefined)	none
O=C(O)CCn1ncc2cc(OCC3CCN(C(=O)C4CCCC4)CC3)ccc21	none
CCc1ccc(-c2cc(C(F)(F)F)n3nc(C(=O)NCc4cnn(C)c4C)cc3n2)s1	none
COC(=O)c1ccc(CN(C)C(=O)c2ccc(Cl)c(S(=O)(=O)NC3CC3)c2)cc1	none
O=C(CCc1ccnc(N2CCOCC2)c1)NCCN1CCc2ccccc2C1	KDM5B inhibitor 25µM
O=C(Nc1ccccc1O)c1nn(-c2ccccc2)c(=O)c2ccccc12	none
COc1ccccc1-c1nnc(C2CCN(C(=O)c3ccc(C)cc3)CC2)o1	none
CC(C)c1noc(-c2ccn3c(CNC(=O)Cc4ccc(F)cc4)nnc3c2)n1	none
CCOC(=O)N1CCC(N[C@@H]2CC[C@@H]2NC(=O)c2cnc3cccnn23)CC1	KDM5B inhibitor 31.6µM
C[S+](=O)([O-])N1CC2(Cc3ccccc31)CN(C(=O)c1ccccc1F)C2	none
CC1(COc2ccccc2)COc2ccc(C(=O)NCc3cccnc3)cc2N1 (centres undefined)	KDM5B inhibitor 35µM
COc1ccc(C2=NN(c3nc(C)cs3)C(c3ccccc3)C2)cc1 (centres undefined)	none
CCCN1CCN(CCNC(=O)Nc2cc(OC)cc(OC)c2)CC1	none
O=C(NCCCn1ccnc1)c1ccc(S(=O)(=O)Nc2ccccc2)cc1	none
CCNC(=O)NCC(=O)N1CCCCCNC(=O)CC1c1ccccc1 (centres undefined)	none
CC1=C[C@@H](CNC(=O)CCC(=O)O)[C@H](C(C)C)C[C@H]1CC(=O)N1CCN(C)CC1	none
CCc1noc(C)c1C(=O)N1CC[C@@]2(O)CCN(S(C)(=O)=O)C[C@H]2C1	none
COCCNC(=O)c1ccc2c(c1)N(C)C(CC(=O)N1CCCC1)CO2 (centres undefined)	KDM5B inhibitor 32µM
CNC(=O)[C@@H]1CN(C(=O)c2cocn2)C[C@H]1COC	none
CC(=O)N1CCN(C(=O)C[C@@H]2C[C@@H](C(C)C)[C@H](CNC(=O)c3cncnc3)C=C2C)CC1	none
CSc1ccc(CNC(=O)c2cc3c(N(C)Cc4ccccc4)nc(C)cn3n2)cc1	KDM5B inhibitor 25µM
Cc1ccc(CC(=O)Nc2cc(C(C)(C)C)ccc2O)cc1	none
CCOc1ccccc1C(=O)NCc1nnc2ccc(-c3ccc(C)c(C)c3)nn12	KDM5B inhibitor 32µM

Source: PubChem (National Center for Advancing Translational Sciences (NCATS))
